From the antibiotic and cytotoxicity screens of Wong et al. (2023) come the findings set out here.

Structures are written as SMILES. Hit rate of the full screen: of about 39,000 compounds, about 500 (1.3%) were called active. What follows is part of a selection rich in actives, with near analogues and random picks from the rest.

For the assay, the system named is S. aureus RN4220. The experiment in a line: growth inhibition call (relative growth <= 0.2). As to conditions: 50 µM.
On to `Oc1c(Cl)c(Cl)c(Cl)c(Cl)c1Cl`, for which the growth inhibition call was “active”.
In the case of `NC(=O)c1cc([N+](=O)[O-])cc([N+](=O)[O-])c1` it was “inactive”; in that of `C[C@H]1CN([C@@H](C)CO)C(=O)CCCn2nncc2CO[C@@H]1CN(C)C(=O)Oc1ccc2ccccc2c1`, “inactive”; in that of `CC[C@@H](N)[C@@H](O)c1ccc(O)c(O)c1`, “inactive”.
For the compound `CCCCC(=O)N1C[C@@H]2CCNC[C@@H]21`, the growth inhibition call is “inactive”.
Turning to `CN1C(=O)[C@@]23C[C@]4([C@@]56C[C@]78SS[C@](CO)(C(=O)N7[C@@H]5Nc5ccccc56)N(C)C8=O)c5ccccc5N[C@H]4N2C(=O)[C@@]1(CO)SS3`, the growth inhibition call is “active”.
As for `CC(C)(CN)CNc1ccc([N+](=O)[O-])c2cccnc12`, the growth inhibition call was “inactive”.
In the case of `C=C[C@H]1[C@H](O[C@@H]2O[C@H](CO)[C@@H](O)[C@H](O)[C@H]2O)OC=C2C(=O)OCC[C@H]21` it was “inactive”; in that of `CCC1=C[C@@H]2[C@H](C1)C[C@]2(CN)CC(=O)O`, “inactive”; in that of `C=CCOC(Cn1ccnc1)c1ccc(Cl)cc1Cl.O=S(=O)(O)O` (stereo unspecified), “active”.
In the case of `O=[N+]([O-])c1ccc(N(CCO)CCO)c2c1no[n+]2[O-]` it was “active”; in that of `O=C1[O][SbH]23[O]C(=O)[C@H]([O]2)[C@H]2[O][SbH]4([O]C(=O)[C@H]([O]4)[C@H]1[O]3)[O]C2=O`, “active”; in that of `O=[As]O[As]=O` (stereo unspecified), “inactive”.
In the case of `C[C@@]1(O)[C@H](O)[C@@H](CO)O[C@H]1n1ccc2c(N)ncnc21` it was “inactive”; in that of `CCCCCCCCCCCCCCCC[N+](C)(C)C.[Br-]`, “inactive”.
For `O=[N+]([O-])c1ccc([As](=O)(O)O)cc1`, the growth inhibition call is “inactive”.
As for `CNCC(=O)c1ccc(O)c(O)c1`, the growth inhibition call is “inactive”.
The value for `CN[C@@H]1[C@@H](O)[C@@H](O[C@@H]2[C@H](O)[C@@H](O[C@H]3O[C@H]([C@@H](C)O)[C@@H](O)[C@H](O)[C@H]3N)[C@H](N)C[C@@H]2N)OC[C@]1(C)O` was “inactive”; that for `CN1CC2(CNC2)OCCS1(=O)=O` was “inactive”; that for `CCCCCCCCCCCCCCCC[n+]1ccccc1.[Cl-]` was “inactive”.
In the case of `CC(C)c1cc2c(c(O)c1O)C1(C(=O)O)CCCC(C)(C)C1CC2` (stereo unspecified) it was “inactive”; in that of `Oc1cc(Cl)ccc1Oc1ccc(Cl)cc1Cl` [listing 1 of 2 here], “active”.
The value for `Oc1cc(Cl)ccc1Oc1ccc(Cl)cc1Cl` [listing 2 of 2 here] was “inactive”.
On to `CO[C@@H]1C[C@@H](C[C@H]2CC[C@H](C)[C@H]([C@@H](C)C(=O)O)O2)O[C@]2(O[C@](C)([C@H]3CC[C@@](C)([C@H]4O[C@@H]([C@H]5O[C@@](O)(CO)[C@H](C)C[C@@H]5C)C[C@@H]4C)O3)C[C@H]2C)[C@@H]1C`, for which the growth inhibition call was “active”.
In the case of `CCn1nc(-c2cccnc2)nc2c(=O)n(C)c(=O)nc1-2` it was “active”.
The value for `CN1C(=O)[C@]23CC4=CC=C[C@H](O)[C@H]4N2C(=O)[C@@]1(CO)SS3` was “inactive”; that for `O=C(O)C[C@H]1CC[C@@H]2NC[C@H](O)COC[C@H]2O1` was “inactive”; that for `O=C(O)C=CC(=O)O.c1ccc2nc(N3CCNCC3)ccc2c1` was “inactive”.
In the case of `COC(=O)[C@@H](N)CCCNC(N)=N[N+](=O)[O-]` it was “inactive”; in that of `COC(=O)C(c1ccccc1)C1CCCCN1.Cl` (stereo unspecified), “inactive”.
For the compound `C#CCOS(=O)OC1CCCCC1Oc1ccc(C(C)(C)C)cc1` (stereo unspecified), the growth inhibition call was “inactive”.
In the case of `CC1OC(OC2C(O)C(O)C(O)C(O)C2O)C(N)CC1NC(=N)C(=O)O.Cl` (stereo unspecified) it was “inactive”; in that of `CCCCCCCCCc1ccc(O)cc1`, “inactive”; in that of `Cc1nc(-c2ccc(-c3ccc(C(=O)N4CCc5cc6c(cc54)C4(CCN(C)CC4)CO6)cc3)c(C)c2)no1`, “active”.
Take `CNC(C)C(O)c1ccccc1.Cl` (stereo unspecified): the growth inhibition call is “inactive”.
The value for `CN1C[C@H](C(=O)N[C@]2(C)O[C@@]3(O)[C@@H]4CCCN4C(=O)[C@H](Cc4ccccc4)N3C2=O)C=C2c3cccc4[nH]cc(c34)C[C@H]21` was “inactive”; that for `C=C(C)[C@@H]1CCC(C)=C[C@H]1c1c(O)cc(CCCCC)cc1O` was “active”.
The value for `C[N+]1(C)C2CC(OC(=O)C(CO)c3ccccc3)CC1C1OC12.[Br-]` (stereo unspecified) was “inactive”.
In the case of `CN1C(=O)C(O)N=C(c2ccccc2)c2cc(Cl)ccc21` (stereo unspecified) it was “inactive”; in that of `O=C(NCNC(=O)N[C@H]1C(=O)NC(=O)N1CO)N[C@H]1C(=O)NC(=O)N1CO`, “inactive”; in that of `CCO[C@H]1[C@H]2CC[C@@H]1NC2`, “inactive”.
As for `Cc1nc2c(=O)n(C)c(=O)nc-2n(C)n1`, the growth inhibition call is “inactive”.
In the case of `O=[N+]([O-])c1ccc(O)c([N+](=O)[O-])c1` it was “active”.
The value for `COc1cc2c3cc1Oc1c(OC)c(OC)cc4c1[C@@H](Cc1cccc(c1)Oc1ccc(c(O)c1)C[C@@H]3N(C)CC2)N(C)CC4` was “inactive”.
In the case of `N#Cc1nn(-c2c(Cl)cc(C(F)(F)F)cc2Cl)c(N)c1S(=O)C(F)(F)F` (stereo unspecified) it was “inactive”.
Turning to `CN(C)C(=O)Oc1ccc[n+](C)c1.[Br-]`, the growth inhibition call is “inactive”.
As to `CC(C)=CCCC1(C)C=Cc2c(O)c3c(c(CC=C(C)C)c2O1)OC12C(=CC4CC1C(C)(C)OC2(CC=C(C)C(=O)O)C4=O)C3=O` (stereo unspecified), the growth inhibition call is “inactive”.
As for `CCC(C(=O)[O-])C1CCC(C)C(C(C)C(O)C(C)C(=O)C(CC)C2OC3(C=CC(O)C4(CCC(C)(C5CCC(O)(CC)C(C)O5)O4)O3)C(C)CC2C)O1.[Na+]` (stereo unspecified), the growth inhibition call was “active”.
In the case of `O=[N+]([O-])c1cc([As](=O)(O)O)ccc1O` it was “inactive”; in that of `OCCN1CC2(CCN(c3nccs3)C2)C1`, “inactive”.
The value for `NCCO.NCCO.O[AsH]O[AsH]O` (stereo unspecified) was “inactive”.
In the case of `CN(C)[C@@H]1C(=O)[C@@H](C(N)=O)C(=O)[C@@]2(O)C(=O)[C@H]3C(=O)c4c(O)ccc(Cl)c4[C@@](C)(O)[C@H]3C[C@@H]12` it was “active”.
For `O=c1cccc2n1C[C@@H]1C[C@H]2CN(CCO)C1`, the growth inhibition call is “inactive”.
In the case of `CNC(=O)Oc1ccc2c(c1)C1(C)CCN(C)C1N2C.O=S(=O)(O)O` (stereo unspecified) it was “inactive”; in that of `C[CH2][Hg][S]c1ccccc1C(=O)[O-].[Na+]`, “active”.
In the case of `O=C(O)C(Cl)Cl.[NaH]` it was “inactive”.
